# The supplement of paper PMC3545927
# Some of the results follow. The hit rate among all sequences tested is not known here.
# Target: furin, P09958
# Test: furin cleavage Z-score vs untreated control; higher = more cleavage, active = 3.5 or more, inactive = 1 or less, 8 variable residues between constant flanks
# Method in brief: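 Magnetic beads held 8-mer peptides by the N-terminus, each fused to a cDNA oligonucleotide, and purified furin was added for 7.5, 15 or 30 min. Released DNA was sequenced after PCR adapter tagging. The cleavage Z-score is the log count relative to furin-free reactions, lowess-adjusted and divided by median absolute deviation.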
# 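Also: purified furin at 1:10 enzyme:substrate in 50 mM HEPES pH 7.5.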
# Sequence of furin, P09958 (P09958 whole entry): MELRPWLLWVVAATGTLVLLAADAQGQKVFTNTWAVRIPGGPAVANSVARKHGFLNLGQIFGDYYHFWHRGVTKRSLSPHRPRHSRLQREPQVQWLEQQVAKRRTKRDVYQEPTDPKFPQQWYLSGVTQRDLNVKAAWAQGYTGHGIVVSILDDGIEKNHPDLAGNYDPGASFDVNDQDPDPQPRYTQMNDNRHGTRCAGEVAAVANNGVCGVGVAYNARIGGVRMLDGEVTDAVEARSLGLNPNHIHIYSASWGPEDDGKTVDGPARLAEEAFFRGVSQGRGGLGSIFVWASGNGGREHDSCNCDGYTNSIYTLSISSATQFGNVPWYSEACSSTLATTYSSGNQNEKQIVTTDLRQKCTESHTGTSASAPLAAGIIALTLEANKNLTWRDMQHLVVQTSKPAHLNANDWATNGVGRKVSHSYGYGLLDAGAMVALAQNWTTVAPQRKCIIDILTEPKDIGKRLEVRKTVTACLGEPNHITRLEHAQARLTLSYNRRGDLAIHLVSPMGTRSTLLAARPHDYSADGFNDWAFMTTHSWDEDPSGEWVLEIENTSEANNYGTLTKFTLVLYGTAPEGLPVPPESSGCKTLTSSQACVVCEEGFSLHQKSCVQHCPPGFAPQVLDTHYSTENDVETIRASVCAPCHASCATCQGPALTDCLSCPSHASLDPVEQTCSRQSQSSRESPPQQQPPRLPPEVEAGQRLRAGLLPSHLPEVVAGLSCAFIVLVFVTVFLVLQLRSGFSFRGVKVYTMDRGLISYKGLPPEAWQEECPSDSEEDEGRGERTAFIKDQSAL
Sequence,furin cleavage Z-score (7.5 min),furin cleavage Z-score (15 min),furin cleavage Z-score (30 min)
CADLSDGSWSAGNASASA [HC1360],-0.871 (inactive),-1.27 (inactive),-0.416 (inactive)
CARRQVWKRRAGNASASA [FS-1161],0.586 (inactive),4.58 (active),4.41 (active)
CARRLRDKRRAGNASASA [FS-713],0.73 (inactive),2.01,1.44
CARRIRFVGRAGNASASA [FS-3261],0.201 (inactive),1.15,3.25
CAGWFTAGYSAGNASASA [HC1645],0.812 (inactive),-0.589 (inactive),0.435 (inactive)
CAEVVTSTYVAGNASASA [HC2229],0.886 (inactive),0.18 (inactive),0.589 (inactive)
CAEVVCSTWVAGNASASA [HC134],-0.675 (inactive),-0.0617 (inactive),-0.318 (inactive)
CAYDCRCKRGAGNASASA [FS-899],0.698 (inactive),0.0271 (inactive),1.85
CAILHRQKRGAGNASASA [FS-665],12.5 (active),12.9 (active),9.04 (active)
CAVHHRPKRGAGNASASA [FS-309],12 (active),10.8 (active),9.72 (active)
CAEVPCHRPMAGNASASA [HC2406],-0.721 (inactive),1.03,-0.487 (inactive)
CARCDLEDRDAGNASASA [HC486],1.03,-0.684 (inactive),-1.47 (inactive)
CAVQNEITLTAGNASASA [HC976],-0.158 (inactive),-0.101 (inactive),0.696 (inactive)
CAVVCISMSYAGNASASA [HC85],-1.62 (inactive),-2.02 (inactive),-0.461 (inactive)
CAEPHRARRGAGNASASA [FS-1451],5.81 (active),5.59 (active),6.2 (active)
CARGCRARRGAGNASASA [FS-1060],3.97 (active),3.87 (active),2.93
CAQRRRARRGAGNASASA [FS-850],2.4,2.13,0.325 (inactive)
CAQTPCSAHLAGNASASA [HC2482],-0.0432 (inactive),0.702 (inactive),2.39
CASTPCSAHKAGNASASA [HC2574],-0.715 (inactive),0.189 (inactive),-1.56 (inactive)
CATSRSACQRAGNASASA [HC1391],0.0948 (inactive),0.314 (inactive),0.239 (inactive)
CARKKRKSPKAGNASASA [FS-2268],0.83 (inactive),2.91,2.06
CARFKRKLPKAGNASASA [FS-1948],0.844 (inactive),1.94,3.55 (active)
CARFKRKDRMAGNASASA [FS-2553],4.28 (active),3.52 (active),4.13 (active)
CARPGRKDRRAGNASASA [FS-1067],0.778 (inactive),1.1,0.538 (inactive)
CATTKRDAGKAGNASASA [FS-2474],-0.152 (inactive),-0.387 (inactive),0.96 (inactive)
CARFKRAAGKAGNASASA [FS-2259],11.2 (active),12.2 (active),9.21 (active)
CARSKRIAGKAGNASASA [FS-2811],0.535 (inactive),-0.714 (inactive),0.638 (inactive)
CARICRDIPKAGNASASA [FS-2029],3.76 (active),5.68 (active),4.88 (active)
CAREGRDGPKAGNASASA [FS-2003],0.305 (inactive),-0.0392 (inactive),-2.05 (inactive)
